# According to the supplement of paper PMC10849652:
# About 8,800 targets were measured; listed, in parts, are those with a hit and a random draw of the rest. About 0.5% of all pairs of compound and target were hits.
# Compound: CC(=O)c1cnc2ccc(-c3cc(Cl)c(O)c(Cl)c3)nc2c1N[C@H]1CC[C@H](CN(C)C)CC1
# Experiment: log2 fold change, soluble protein after heating vs DMSO (PISA); higher = thermal stabilisation; K562 lysate, 10 uM; active = over 0.2 and 3.5 SD of the protein, either way, in both replicates (recomputed)
# In short: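 Following dounce homogenisation of K562 pellets in PBS pH 7.4 with 1 mM MgCl2, crude extract at 1 mg/mL protein was incubated for 30 min with 10 μM compound. Aliquots were then heated for 3 min over 48°C-58°C and pooled, NP-40 was added to 0.5% at 4°C, and soluble protein was recovered as the supernatant at 21,000xg for 90 min. Channel-sum-equalised TMTpro 16plex LC-MS/MS quantified this protein. Each value, from duplicates, is a log-two fold change in thermal stability relative to solvent controls.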
# Sequence of UniProt Q9BTD8 (Q9BTD8 whole entry, looked up): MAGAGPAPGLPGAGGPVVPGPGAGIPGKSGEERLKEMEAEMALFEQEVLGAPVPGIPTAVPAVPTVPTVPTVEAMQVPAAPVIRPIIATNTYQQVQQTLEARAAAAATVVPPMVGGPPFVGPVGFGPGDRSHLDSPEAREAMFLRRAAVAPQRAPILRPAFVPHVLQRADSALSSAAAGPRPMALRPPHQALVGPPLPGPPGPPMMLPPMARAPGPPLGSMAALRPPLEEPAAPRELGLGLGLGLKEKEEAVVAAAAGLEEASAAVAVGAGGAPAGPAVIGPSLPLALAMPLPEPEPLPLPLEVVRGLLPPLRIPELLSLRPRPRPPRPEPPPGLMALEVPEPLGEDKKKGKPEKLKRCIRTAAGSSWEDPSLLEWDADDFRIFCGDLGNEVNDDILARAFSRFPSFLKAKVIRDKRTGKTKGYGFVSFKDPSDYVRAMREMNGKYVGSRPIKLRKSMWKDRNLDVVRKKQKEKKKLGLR
# Sequence of UniProt Q96DM3 (Q96DM3 whole entry, looked up): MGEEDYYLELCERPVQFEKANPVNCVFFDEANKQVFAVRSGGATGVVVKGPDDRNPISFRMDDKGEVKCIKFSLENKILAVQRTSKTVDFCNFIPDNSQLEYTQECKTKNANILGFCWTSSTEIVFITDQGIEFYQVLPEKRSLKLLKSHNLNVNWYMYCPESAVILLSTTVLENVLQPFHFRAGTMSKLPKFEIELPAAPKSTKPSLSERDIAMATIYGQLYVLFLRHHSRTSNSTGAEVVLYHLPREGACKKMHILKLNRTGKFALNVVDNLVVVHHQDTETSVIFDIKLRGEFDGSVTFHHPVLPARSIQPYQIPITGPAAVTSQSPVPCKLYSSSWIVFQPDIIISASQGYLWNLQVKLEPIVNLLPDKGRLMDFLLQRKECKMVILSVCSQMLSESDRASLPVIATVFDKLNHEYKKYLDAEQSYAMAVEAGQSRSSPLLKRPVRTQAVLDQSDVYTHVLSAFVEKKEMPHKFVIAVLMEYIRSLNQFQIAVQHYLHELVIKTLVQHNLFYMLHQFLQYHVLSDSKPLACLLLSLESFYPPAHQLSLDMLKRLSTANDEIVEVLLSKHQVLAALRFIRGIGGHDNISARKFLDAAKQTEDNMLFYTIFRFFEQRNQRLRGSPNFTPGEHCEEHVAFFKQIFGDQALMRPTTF
# Sequence of UniProt Q96EE3 (Q96EE3 whole entry, looked up): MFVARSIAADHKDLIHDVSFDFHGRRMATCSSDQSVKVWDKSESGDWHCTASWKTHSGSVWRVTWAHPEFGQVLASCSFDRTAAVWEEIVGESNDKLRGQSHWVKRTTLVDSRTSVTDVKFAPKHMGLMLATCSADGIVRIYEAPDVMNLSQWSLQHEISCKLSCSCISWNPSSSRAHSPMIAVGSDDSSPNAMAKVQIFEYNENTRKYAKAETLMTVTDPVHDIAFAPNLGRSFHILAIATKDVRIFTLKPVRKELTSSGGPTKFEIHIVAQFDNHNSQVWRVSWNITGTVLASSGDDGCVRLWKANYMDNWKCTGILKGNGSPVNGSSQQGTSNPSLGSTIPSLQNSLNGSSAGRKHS
# Sequence of UniProt Q9H0U4 (Q9H0U4 whole entry, looked up): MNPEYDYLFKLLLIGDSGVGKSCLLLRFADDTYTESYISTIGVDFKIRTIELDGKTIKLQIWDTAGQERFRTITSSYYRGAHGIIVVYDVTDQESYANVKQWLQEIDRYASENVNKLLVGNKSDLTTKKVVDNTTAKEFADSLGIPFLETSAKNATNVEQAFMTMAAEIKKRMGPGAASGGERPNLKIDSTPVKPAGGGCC
# Sequence of UniProt Q7L523 (Q7L523 whole entry, looked up): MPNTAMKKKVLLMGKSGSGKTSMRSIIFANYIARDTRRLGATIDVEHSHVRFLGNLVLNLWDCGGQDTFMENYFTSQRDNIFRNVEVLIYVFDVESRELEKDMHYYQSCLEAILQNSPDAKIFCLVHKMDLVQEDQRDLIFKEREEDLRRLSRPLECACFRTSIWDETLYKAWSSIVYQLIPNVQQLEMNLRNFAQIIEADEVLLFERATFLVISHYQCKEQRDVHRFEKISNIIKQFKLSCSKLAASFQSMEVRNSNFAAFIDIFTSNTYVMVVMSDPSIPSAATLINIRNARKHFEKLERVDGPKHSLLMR
# Sequence of UniProt O14730 (O14730 whole entry, looked up): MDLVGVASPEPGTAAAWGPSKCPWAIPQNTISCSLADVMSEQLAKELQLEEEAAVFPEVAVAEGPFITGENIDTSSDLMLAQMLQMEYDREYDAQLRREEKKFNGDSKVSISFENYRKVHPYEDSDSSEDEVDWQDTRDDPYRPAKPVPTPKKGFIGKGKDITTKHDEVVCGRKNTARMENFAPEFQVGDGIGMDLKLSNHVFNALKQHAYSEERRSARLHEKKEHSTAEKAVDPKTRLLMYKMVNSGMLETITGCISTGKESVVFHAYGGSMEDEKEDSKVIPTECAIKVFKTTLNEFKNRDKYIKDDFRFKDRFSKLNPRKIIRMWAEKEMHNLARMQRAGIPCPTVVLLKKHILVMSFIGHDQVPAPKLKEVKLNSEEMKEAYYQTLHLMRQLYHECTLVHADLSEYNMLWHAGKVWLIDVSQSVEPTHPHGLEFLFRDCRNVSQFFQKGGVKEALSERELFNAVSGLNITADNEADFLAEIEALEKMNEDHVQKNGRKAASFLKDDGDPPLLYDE
# Sequence of UniProt Q99708 (Q99708 whole entry, looked up): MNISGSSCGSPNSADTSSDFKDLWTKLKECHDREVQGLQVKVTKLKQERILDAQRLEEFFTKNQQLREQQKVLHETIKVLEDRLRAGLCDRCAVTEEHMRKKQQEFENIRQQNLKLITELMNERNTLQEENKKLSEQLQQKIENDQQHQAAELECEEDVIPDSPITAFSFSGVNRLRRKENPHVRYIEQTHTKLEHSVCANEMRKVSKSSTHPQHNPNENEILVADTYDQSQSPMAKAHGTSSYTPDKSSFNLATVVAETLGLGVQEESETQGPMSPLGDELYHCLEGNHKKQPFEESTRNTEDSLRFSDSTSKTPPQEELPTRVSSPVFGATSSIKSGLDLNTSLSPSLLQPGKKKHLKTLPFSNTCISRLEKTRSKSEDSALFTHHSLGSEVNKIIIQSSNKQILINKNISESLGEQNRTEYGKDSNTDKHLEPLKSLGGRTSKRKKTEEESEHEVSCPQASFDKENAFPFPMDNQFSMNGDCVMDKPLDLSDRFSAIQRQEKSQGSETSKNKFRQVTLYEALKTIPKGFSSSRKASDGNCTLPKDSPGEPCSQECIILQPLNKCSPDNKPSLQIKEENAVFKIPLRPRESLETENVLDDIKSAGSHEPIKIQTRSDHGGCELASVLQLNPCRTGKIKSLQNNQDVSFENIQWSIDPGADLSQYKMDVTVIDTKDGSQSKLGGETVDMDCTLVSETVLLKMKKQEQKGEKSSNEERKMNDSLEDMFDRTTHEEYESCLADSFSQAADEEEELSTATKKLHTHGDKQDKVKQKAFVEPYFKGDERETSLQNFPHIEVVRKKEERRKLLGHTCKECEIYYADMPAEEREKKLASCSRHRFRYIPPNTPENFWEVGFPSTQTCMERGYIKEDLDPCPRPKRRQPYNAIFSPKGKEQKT
# Sequence of UniProt Q15404 (Q15404 whole entry, looked up): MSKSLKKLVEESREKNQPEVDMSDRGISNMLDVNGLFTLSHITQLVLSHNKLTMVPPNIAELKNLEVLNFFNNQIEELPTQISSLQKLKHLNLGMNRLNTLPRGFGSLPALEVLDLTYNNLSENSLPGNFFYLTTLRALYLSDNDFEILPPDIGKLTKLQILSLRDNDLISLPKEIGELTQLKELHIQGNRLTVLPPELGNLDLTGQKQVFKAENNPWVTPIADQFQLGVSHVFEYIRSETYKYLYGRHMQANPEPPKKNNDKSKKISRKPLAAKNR
# Sequence of UniProt P40938 (P40938 whole entry, looked up): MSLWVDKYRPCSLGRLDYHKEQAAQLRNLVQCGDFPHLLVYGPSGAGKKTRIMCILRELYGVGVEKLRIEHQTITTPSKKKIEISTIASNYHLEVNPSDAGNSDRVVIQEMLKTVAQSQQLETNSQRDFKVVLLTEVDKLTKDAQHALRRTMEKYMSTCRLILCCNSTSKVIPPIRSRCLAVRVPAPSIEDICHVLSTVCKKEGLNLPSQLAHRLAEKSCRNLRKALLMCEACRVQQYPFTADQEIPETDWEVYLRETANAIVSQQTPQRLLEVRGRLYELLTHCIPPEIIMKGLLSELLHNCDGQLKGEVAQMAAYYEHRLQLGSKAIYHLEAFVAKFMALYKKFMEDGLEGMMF
# Sequence of UniProt P53805 (P53805 whole entry, looked up): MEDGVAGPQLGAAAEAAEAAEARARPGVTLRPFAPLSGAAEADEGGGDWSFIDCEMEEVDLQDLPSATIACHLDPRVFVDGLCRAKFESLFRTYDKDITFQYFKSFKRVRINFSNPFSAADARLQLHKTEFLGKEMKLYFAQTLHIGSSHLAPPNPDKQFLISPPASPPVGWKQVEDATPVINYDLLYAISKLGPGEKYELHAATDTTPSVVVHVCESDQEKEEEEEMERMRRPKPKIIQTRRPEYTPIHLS
# Sequence of UniProt Q9H0R6 (Q9H0R6 whole entry, looked up): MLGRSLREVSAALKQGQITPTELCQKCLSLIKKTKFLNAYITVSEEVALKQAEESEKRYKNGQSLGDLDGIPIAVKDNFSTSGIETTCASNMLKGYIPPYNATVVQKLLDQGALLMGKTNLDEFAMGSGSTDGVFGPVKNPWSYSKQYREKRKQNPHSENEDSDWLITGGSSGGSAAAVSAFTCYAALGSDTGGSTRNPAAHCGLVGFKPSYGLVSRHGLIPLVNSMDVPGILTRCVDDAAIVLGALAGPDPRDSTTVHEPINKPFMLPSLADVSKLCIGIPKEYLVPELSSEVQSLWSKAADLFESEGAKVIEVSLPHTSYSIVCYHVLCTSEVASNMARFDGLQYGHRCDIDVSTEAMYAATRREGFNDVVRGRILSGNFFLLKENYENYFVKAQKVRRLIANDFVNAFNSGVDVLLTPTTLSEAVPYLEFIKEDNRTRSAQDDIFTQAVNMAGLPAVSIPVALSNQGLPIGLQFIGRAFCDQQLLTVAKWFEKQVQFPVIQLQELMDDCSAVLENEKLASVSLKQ
row,Target,log2 fold change
1,SEC62 (UniProt Q99442),-0.027 (inactive)
2,RPL28 (UniProt P46779),-0.011 (inactive)
3,SBF1 isoform 4 (UniProt O95248),0.116 (inactive)
4,SEC16A isoform 5 (UniProt O15027),-0.021 (inactive)
5,SEH1L isoform 1 (UniProt Q96EE3),-0.024 (inactive)
6,RDH14 (UniProt Q9HBH5),0.061 (inactive)
7,RFC3 (UniProt P40938),0.131 (inactive)
8,RAB1B (UniProt Q9H0U4),-0.01 (inactive)
9,RRAGA (UniProt Q7L523),0.008 (inactive)
10,RAB3IL1 (UniProt E9PK89),0.045 (inactive)
11,RBM42 (UniProt Q9BTD8),0.02 (inactive)
12,RBSN (UniProt Q9H1K0),0.043 (inactive)
13,RAC2 (UniProt P15153),-0.04 (inactive)
14,RSU1 (UniProt Q15404),0.005 (inactive)
15,RPL37A (UniProt P61513),0.002 (inactive)
16,QRSL1 (UniProt Q9H0R6),-0.059 (inactive)
17,RBBP8 isoform 2 (UniProt Q99708),0.005 (inactive)
18,RASA2 (UniProt Q15283),-0.011 (inactive)
19,RIOK3 (UniProt O14730),-0.013 (inactive)
20,RMC1 (UniProt Q96DM3),0.018 (inactive)
21,RPS6KB1 (UniProt P23443),0.355 (active)
22,RCAN1 (UniProt P53805),0.003 (inactive)
23,RNF40 (UniProt O75150),-0.014 (inactive)
